Test results as given in the supplement of paper PMC11006884.
The full data set covers some 6,500 targets. This sample favours those with a hit. About 2% of all pairs of compound and target were hits.

Compound: COC(=O)C#Cc1ccccc1 [methyl 3-phenylpropiolate]
Experiment: log2 ratio of iodoacetamide-alkyne labeling of the cysteine site, DMSO over compound (competition); higher = stronger covalent engagement of the cysteine by the compound, active = 1 or more
Conditions: 500 µM; treatment time 1 h; system: HEK293T cell lysate
Method in brief: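 Reporter intensities give each cysteine's log2 competition ratio as the mean of control channels over the mean of compound channels. The samples were HEK293T lysate (2 mg/mL) given vehicle or electrophile (500 µM, 1 h, ambient temperature), then iodoacetamide alkyne (1 h), followed by click coupling to sCIP-TMT reagents, pooling, trypsin digestion overnight at 37 °C, streptavidin enrichment, acid elution, Orbitrap Eclipse LC-MS/MS with FAIMS and FragPipe quantification. Duplicate channels and three replicates were run, and cysteines quantified in only one replicate were discarded.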

Sequence of UniProt Q15398 (Q15398 whole entry, looked up): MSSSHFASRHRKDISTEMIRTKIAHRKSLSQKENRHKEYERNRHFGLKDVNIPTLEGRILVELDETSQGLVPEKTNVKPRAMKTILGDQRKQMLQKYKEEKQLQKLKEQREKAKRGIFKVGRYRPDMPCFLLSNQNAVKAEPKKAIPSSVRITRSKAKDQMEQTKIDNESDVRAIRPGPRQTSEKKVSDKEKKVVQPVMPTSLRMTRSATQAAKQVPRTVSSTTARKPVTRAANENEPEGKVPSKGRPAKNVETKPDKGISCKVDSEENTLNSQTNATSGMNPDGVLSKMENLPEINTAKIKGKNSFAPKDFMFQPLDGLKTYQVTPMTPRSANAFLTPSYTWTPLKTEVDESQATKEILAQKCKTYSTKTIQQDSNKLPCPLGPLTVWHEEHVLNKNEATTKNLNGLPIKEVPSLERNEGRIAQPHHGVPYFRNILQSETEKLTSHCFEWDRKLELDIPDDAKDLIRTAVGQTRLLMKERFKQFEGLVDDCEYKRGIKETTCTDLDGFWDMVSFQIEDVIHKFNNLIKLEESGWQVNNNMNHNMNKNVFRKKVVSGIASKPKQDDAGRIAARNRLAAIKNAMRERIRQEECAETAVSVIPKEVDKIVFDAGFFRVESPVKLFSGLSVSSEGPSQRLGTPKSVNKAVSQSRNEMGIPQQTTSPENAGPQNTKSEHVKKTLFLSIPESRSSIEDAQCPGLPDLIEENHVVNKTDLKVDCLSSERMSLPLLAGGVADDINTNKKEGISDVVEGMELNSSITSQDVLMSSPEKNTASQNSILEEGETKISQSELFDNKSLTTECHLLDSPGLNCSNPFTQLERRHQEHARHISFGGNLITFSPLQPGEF
Sequence of UniProt Q14966 (Q14966 whole entry, looked up): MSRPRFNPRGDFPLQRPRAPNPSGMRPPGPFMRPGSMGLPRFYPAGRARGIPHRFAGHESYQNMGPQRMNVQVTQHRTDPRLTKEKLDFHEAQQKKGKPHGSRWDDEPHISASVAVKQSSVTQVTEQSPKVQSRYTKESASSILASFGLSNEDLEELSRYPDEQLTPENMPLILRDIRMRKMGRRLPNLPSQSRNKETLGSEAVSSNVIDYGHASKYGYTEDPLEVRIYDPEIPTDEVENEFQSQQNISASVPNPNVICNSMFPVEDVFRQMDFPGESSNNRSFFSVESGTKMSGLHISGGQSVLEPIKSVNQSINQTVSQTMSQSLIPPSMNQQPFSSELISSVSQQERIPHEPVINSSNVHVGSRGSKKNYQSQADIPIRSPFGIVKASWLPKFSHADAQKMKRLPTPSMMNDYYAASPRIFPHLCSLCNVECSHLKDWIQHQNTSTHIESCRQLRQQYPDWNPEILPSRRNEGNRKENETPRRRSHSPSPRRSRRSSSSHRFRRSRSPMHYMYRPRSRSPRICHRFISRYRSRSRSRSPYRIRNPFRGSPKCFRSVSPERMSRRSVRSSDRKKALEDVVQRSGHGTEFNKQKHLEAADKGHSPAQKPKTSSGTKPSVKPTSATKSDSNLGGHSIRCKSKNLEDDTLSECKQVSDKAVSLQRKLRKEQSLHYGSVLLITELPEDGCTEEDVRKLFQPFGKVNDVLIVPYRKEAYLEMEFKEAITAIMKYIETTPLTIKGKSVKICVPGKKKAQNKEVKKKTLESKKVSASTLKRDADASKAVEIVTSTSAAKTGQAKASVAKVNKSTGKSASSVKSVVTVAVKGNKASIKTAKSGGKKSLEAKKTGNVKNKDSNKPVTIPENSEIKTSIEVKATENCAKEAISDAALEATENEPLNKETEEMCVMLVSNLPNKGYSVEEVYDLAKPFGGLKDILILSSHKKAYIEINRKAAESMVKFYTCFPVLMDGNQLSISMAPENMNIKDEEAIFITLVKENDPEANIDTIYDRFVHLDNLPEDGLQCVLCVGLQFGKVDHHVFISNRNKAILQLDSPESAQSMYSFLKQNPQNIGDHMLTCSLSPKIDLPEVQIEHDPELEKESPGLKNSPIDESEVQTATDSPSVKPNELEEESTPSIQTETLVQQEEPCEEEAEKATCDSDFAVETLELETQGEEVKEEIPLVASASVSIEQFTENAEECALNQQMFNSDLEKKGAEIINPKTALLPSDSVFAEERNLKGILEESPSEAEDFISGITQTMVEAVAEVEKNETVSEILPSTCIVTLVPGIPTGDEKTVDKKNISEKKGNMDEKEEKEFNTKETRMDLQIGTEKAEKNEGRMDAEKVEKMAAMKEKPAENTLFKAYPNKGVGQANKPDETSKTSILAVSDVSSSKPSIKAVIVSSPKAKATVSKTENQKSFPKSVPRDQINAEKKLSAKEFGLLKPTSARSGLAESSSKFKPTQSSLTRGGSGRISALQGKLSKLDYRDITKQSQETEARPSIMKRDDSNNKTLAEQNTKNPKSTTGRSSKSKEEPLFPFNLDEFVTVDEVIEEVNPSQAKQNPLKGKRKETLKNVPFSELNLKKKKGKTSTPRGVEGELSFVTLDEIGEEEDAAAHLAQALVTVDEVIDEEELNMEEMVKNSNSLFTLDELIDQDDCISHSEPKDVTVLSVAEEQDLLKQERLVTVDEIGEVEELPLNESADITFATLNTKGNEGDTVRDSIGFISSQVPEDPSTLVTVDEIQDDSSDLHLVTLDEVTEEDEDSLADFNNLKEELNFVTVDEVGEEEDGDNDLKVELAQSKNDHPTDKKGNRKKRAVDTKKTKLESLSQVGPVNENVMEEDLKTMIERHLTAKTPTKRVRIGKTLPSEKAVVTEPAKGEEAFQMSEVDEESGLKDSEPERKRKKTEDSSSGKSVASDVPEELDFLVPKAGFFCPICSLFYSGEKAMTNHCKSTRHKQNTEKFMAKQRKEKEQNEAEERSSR
Sequence of UniProt Q12834 (Q12834 whole entry): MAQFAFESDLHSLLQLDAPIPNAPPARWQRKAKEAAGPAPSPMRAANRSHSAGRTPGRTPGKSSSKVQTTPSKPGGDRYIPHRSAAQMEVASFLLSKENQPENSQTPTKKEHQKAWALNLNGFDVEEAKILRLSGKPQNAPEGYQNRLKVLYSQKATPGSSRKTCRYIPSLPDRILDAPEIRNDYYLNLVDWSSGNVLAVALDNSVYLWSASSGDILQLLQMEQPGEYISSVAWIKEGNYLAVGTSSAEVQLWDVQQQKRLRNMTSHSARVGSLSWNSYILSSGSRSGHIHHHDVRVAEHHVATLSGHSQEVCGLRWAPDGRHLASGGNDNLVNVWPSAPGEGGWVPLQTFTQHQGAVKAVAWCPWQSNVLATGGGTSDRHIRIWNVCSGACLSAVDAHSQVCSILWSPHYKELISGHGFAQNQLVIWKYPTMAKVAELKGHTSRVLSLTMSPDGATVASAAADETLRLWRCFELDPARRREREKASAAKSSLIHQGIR
Sequence of UniProt Q07157 (Q07157 whole entry, looked up): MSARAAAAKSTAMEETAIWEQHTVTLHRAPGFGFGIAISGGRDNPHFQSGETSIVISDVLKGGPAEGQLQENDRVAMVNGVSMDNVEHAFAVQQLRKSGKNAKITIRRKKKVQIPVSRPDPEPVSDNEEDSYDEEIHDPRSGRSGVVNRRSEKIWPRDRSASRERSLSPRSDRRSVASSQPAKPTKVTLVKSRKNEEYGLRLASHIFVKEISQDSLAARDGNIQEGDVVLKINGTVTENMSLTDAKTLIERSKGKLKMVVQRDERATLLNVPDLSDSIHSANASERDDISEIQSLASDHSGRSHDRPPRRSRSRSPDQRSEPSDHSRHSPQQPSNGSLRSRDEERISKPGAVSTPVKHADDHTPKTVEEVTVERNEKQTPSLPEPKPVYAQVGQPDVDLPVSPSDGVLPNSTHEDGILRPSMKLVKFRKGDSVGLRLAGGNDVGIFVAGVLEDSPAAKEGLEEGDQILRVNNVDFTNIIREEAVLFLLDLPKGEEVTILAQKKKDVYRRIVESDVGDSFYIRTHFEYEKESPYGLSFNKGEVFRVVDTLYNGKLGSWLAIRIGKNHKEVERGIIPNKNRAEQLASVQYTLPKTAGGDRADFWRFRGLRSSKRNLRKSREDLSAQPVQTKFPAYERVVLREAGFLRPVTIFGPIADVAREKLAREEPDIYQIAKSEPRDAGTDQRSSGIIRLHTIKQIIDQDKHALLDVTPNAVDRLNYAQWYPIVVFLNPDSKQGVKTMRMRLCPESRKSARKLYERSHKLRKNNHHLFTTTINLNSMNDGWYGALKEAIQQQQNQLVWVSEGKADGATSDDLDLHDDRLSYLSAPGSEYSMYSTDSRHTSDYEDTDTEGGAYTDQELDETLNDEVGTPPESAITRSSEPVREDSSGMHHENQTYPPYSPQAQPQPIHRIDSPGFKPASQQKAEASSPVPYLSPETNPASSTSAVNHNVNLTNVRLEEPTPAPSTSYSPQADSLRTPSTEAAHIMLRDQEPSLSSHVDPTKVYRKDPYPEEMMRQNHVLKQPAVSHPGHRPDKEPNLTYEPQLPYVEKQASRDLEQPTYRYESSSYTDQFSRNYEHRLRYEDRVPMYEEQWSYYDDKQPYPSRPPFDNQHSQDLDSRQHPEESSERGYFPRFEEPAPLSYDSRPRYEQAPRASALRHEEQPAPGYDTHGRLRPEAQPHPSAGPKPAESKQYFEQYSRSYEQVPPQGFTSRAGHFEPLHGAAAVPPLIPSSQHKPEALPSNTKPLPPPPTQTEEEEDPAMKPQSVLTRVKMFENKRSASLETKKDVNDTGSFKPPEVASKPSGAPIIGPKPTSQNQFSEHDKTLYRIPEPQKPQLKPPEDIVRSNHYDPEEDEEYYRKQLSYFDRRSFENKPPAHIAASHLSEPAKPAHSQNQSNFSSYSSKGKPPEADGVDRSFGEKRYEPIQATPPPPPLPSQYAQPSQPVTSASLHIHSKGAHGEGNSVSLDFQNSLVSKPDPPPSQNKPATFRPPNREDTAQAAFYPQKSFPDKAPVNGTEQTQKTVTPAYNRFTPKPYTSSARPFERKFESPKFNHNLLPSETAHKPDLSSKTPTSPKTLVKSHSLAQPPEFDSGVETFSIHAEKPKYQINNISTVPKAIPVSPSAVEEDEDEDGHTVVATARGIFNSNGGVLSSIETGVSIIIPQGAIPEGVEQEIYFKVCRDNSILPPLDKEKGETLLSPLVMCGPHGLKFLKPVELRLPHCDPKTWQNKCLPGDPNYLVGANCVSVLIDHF

log2 ratio of iodoacetamide-alkyne labeling, active:
NUMA1 C961 (UniProt Q14980) 1.55
DLGAP5 C129 (UniProt Q15398) 1.38
DIP2A C6 (UniProt Q14689) 1.75
CDC20 C364 (UniProt Q12834) 1.22

log2 ratio of iodoacetamide-alkyne labeling, inactive:
TJP1 C1727 (UniProt Q07157) 0.0718
RPL18 C134 (UniProt Q07020) 0.213
UniProt Q13247_C61 -0.0753
RPS27A C149 (UniProt P62979) 0.251
UniProt P60891_C165 -0.19
UniProt Q16512_C602 0.0536
EEA1 C1405 (UniProt Q15075) 0.0817
ZNF638 C1930 (UniProt Q14966) -0.212
HNRNPH2 C34 (UniProt P55795) 0.0589
